Results taken from PubChem BioAssay AID651610 (Broad Institute, 2012).
“And” between values parts separate entries of the source, which are not always exact repeats. Identical values can stand only once. The whole screen tested about 360,000 compounds, of which about 3,900 (1.1%) were called active. For the sample, actives were picked, then their nearest neighbours and some compounds at random. Unmarked numbers belong to inactive results.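 How the source made its calls: active means mean replicate inhibition score of at least 50 and every replicate individually at or above 50; inconclusive means only one of the two criteria met; inactive means mean below 50 and not all replicates reaching 50.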

Experiment: blockers of JRFL envelope-mediated fusion – HeLa-JRFL effector, CEM21 target cells, luciferase, primary screen (AID 651610);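 further: 0% = plate neutral controls and 100% = maraviroc near 300 nM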
Settings: HeLa-JRFL Env/CEM21 cell fusion, hits give high values

C[C@@H]1CN([C@H](C)CO)C(=O)Cc2cc(NS(=O)(=O)c3cccs3)ccc2O[C@@H]1CN(C)C(=O)Nc1ccc(F)cc1
inhibition (at 16.7 µM unless noted): -7.97%

C[C@@H]1CN([C@H](C)CO)C(=O)c2cc(NC(=O)Nc3cccc4ccccc34)ccc2O[C@@H](C)CCCCO[C@H]1CN(C)S(=O)(=O)c1cccs1
inhibition (at 16.7 µM unless noted): 15.1%

CCCCCc1c(-c2cccc(Br)c2)ncn1CCc1ccccc1OC
inhibition (at 16.7 µM unless noted): 11.9% [at 12.3 µM]

CCCCCc1c(-c2ccc(OC)c(OC)c2)ncn1CCc1ccccc1OC
inhibition (at 16.7 µM unless noted): 49.2% [at 12.3 µM]

CCCCCc1c(Cc2ccccc2)ncn1CCc1ccccc1OC
inhibition (at 16.7 µM unless noted): 109% [at 12.3 µM] (active)

O=C(C[C@H]1C[C@H]2c3cc(NC(=O)CC4CC4)ccc3O[C@H]2[C@H](CO)O1)NCc1ccccc1
inhibition (at 16.7 µM unless noted): 8.72%

CC(=O)C1=C(C)N(Cc2ccc(Cl)cc2)C(=S)NC1c1ccc(F)cc1 (stereo not given)
inhibition (at 16.7 µM unless noted): 62.3% [at 12.3 µM] (active)

CC(=O)C1=C(C)N(Cc2ccccc2)C(=S)NC1c1cccc(Br)c1 (stereo not given)
inhibition (at 16.7 µM unless noted): 0.027% [at 12.3 µM]

COC(=O)C1=C(C)N(Cc2ccc(F)cc2)C(=S)NC1c1cccc(Cl)c1 (stereo not given)
inhibition (at 16.7 µM unless noted): 34.2% [at 12.3 µM]

C[C@@H]1CCCCO[C@@H](CN(C)S(=O)(=O)c2cccs2)[C@@H](C)CN([C@H](C)CO)C(=O)c2cc(NC(=O)Nc3ccc4c(c3)OCO4)ccc2O1
inhibition (at 16.7 µM unless noted): 4.87%

COCC(=O)Nc1ccc2c(c1)C(=O)N(C)C[C@H](OC)[C@@H](C)CN(C(=O)Cc1cccnc1)[C@@H](C)CO2
inhibition (at 16.7 µM unless noted): 0.828%

S=c1c2[nH]cnc2ncn1CCSc1ncnc2nc[nH]c12
inhibition (at 16.7 µM unless noted): -6.63% [at 12.3 µM]

CCc1ccc(N(CC)c2ncnc3nc[nH]c23)cc1
inhibition (at 16.7 µM unless noted): 55.5% [at 12.3 µM] (active)

CCC(=O)N1[C@H](C(=O)NCc2ccc(F)cc2)[C@@H](CO)[C@@H]2Cn3c(ccc(C4=CCCCC4)c3=O)[C@@H]21
inhibition (at 16.7 µM unless noted): 22.3%

C[C@@H]1CCCCO[C@@H](CN(C)Cc2ccncc2)[C@@H](C)CN([C@@H](C)CO)C(=O)c2cc(N(C)C)ccc2O1
inhibition (at 16.7 µM unless noted): 12.4%

C=CCNc1ncnc2ccc(Br)cc12
inhibition (at 12.3 µM): 92.8% (active)
inhibition (at 16.7 µM): 9.63% and 27.5%

O=C(O)CCCCCNc1ncnc2ccc(Br)cc12
inhibition (at 16.7 µM unless noted): 26.9% [at 12.3 µM]

Brc1ccc2ncnc(NCc3cccnc3)c2c1
inhibition (at 16.7 µM unless noted): 43.2% [at 12.3 µM]

CN1CCN(C(=O)C[C@H]2C[C@H]3c4cc(NC(=O)Nc5ccccc5F)ccc4O[C@H]3[C@H](CO)O2)CC1
inhibition (at 16.7 µM unless noted): -13.6%

COc1ccccc1CNC(=O)C[C@@H]1C[C@@H]2c3cc(NC(=O)C4CCOCC4)ccc3O[C@@H]2[C@@H](CO)O1
inhibition (at 16.7 µM unless noted): -2.64%

Cn1c(CN2CCOCC2)nc2cc(NC(=O)c3ccc(Cl)cc3)ccc21
inhibition (at 16.7 µM unless noted): 66.4% [at 12.3 µM] (active)

O=C(Nc1ccc(CN2CCOCC2)cc1)c1cc(Cl)ccc1Cl
inhibition (at 16.7 µM unless noted): -16% [at 12.3 µM]

CCOC(=O)N1CCN(Cc2nc3cc(NC(C)=O)ccc3n2C)CC1
inhibition (at 16.7 µM unless noted): 9.8% [at 12.3 µM]

CNC[C@@H]1Oc2cc(-c3ccccc3OC)ccc2S(=O)(=O)N([C@@H](C)CO)C[C@H]1C
inhibition (at 16.7 µM unless noted): -40.9%

CCCNC(=O)N(C)C[C@H]1Oc2cc(-c3ccncc3)ccc2S(=O)(=O)N([C@H](C)CO)C[C@H]1C
inhibition (at 16.7 µM unless noted): -10.2%

CC(=O)c1c(C)[nH]c(C(=O)OCC(=O)NCCC(C)C)c1C
inhibition (at 16.7 µM unless noted): 38.2% [at 12.3 µM]

CC(=O)c1c(C)[nH]c(C(=O)OCC(=O)Nc2cc(S(=O)(=O)N3CCCCC3)ccc2C)c1C
inhibition (at 16.7 µM unless noted): 0.591% [at 12.3 µM]

CC(=O)c1c(C)[nH]c(C(=O)OCC(=O)Nc2c(C)cccc2C)c1C
inhibition (at 16.7 µM unless noted): 76.4% [at 12.3 µM] (active)

CO[C@@H]1CN(C)C(=O)c2cc(NS(=O)(=O)c3ccccc3C)ccc2OC[C@@H](C)N(S(C)(=O)=O)C[C@@H]1C
inhibition (at 16.7 µM unless noted): 23.9%

C[C@@H]1CN([C@@H](C)CO)C(=O)c2cc(-c3ccccc3F)cnc2O[C@@H]1CN(C)Cc1cccc(F)c1
inhibition (at 16.7 µM unless noted): 6.32%

Cc1cccc(C)c1NC(=O)CN1CCN(c2ccc(F)cc2)CC1
inhibition (at 16.7 µM unless noted): -17.6% [at 12.3 µM]

O=C(COC(=O)C1CCCO1)Nc1nc(-c2ccc(F)cc2)cs1 (stereo not given)
inhibition (at 16.7 µM unless noted): -32.6% [at 12.3 µM]

CC1CCCC(C)N1C(=O)CN1CCN(c2nc(-c3ccc(F)cc3)cs2)CC1 (stereo not given)
inhibition (at 16.7 µM unless noted): 57.8% [at 12.3 µM] (active)

C[C@@H]1CN([C@@H](C)CO)S(=O)(=O)c2ccc(C#Cc3ccccc3F)cc2O[C@H]1CN(C)C(=O)c1ccc2c(c1)OCO2
inhibition (at 16.7 µM unless noted): 48.7%

CCC(=O)N(C)C[C@@H]1Oc2cc(C#Cc3cccnc3)ccc2S(=O)(=O)N([C@H](C)CO)C[C@@H]1C
inhibition (at 16.7 µM unless noted): 19.7%

CNC(=O)C[C@@H]1CC[C@@H]2[C@H](COc3ccc(NC(=O)c4cccs4)cc3C(=O)N2C)O1
inhibition (at 16.7 µM unless noted): 0.696%

CCN1C(=O)[C@@H]2[C@@H](c3ccc(-c4ccccc4)cc3)N3CCCC[C@@]3(C(=O)OC)[C@@H]2C1=O
inhibition (at 16.7 µM unless noted): -3.15% [at 12.3 µM]

CCCCCCSc1ccc([C@@H]2[C@@H]3C(=O)N(CC)C(=O)[C@@H]3[C@]3(C(=O)OC)CCCCN23)cc1OC
inhibition (at 16.7 µM unless noted): 73.2% [at 12.3 µM] (active)

CCOC(=O)C1=C(c2ccc(OC)cc2)C(=O)c2ccccc2C1=O
inhibition (at 16.7 µM unless noted): 74.3% [at 12.3 µM] (active)

CCOC(=O)C(Cc1ccccc1)NC(=O)CCC(=O)c1ccc(OC)cc1 (stereo not given)
inhibition (at 16.7 µM unless noted): 4.22% [at 12.3 µM]

CCOC(=O)C(Cc1ccc(N)cc1)N1C(=O)c2ccccc2C1=O (stereo not given)
inhibition (at 16.7 µM unless noted): 6.82% [at 12.3 µM]

CO[C@H]1CN(C)C(=O)c2cc(NS(=O)(=O)c3ccccc3)ccc2OC[C@H](C)N(C)C[C@@H]1C
inhibition (at 16.7 µM unless noted): 5.07%

CCCCCCSc1ccc([C@@H]2[C@H]3C(=O)N(CC)C(=O)[C@H]3[C@]3(C(=O)OC)CCCCN23)cc1
inhibition (at 16.7 µM unless noted): 8.61% [at 12.3 µM]

CC(=O)N[C@H]1CC[C@H](CCNC(=O)C2CC2)O[C@H]1CO
inhibition (at 16.7 µM unless noted): -15.4%

COC(=O)[C@@]12CCCN1[C@H](c1ccc(-c3ccc(F)cc3)c(OC)c1)[C@H]1C(=O)N(C)C(=O)[C@H]12
inhibition (at 16.7 µM unless noted): 71.6% [at 12.3 µM] (active)

CCN1C(=O)[C@@H]2[C@@H](c3ccc(-c4ccc(OC)cc4)c(OC)c3)N3CCC[C@@]3(C(=O)OC)[C@@H]2C1=O
inhibition (at 16.7 µM unless noted): -5% [at 12.3 µM]

COc1ccc(NC(=O)Nc2ccc3c(c2)C(=O)N([C@@H](C)CO)C[C@@H](C)[C@H](CN(C)C(=O)NC(C)C)OCCCC[C@H](C)O3)cc1
inhibition (at 16.7 µM unless noted): 11.6%

CNC[C@H]1Oc2cc(-c3cccnc3)ccc2S(=O)(=O)N([C@@H](C)CO)C[C@H]1C
inhibition (at 16.7 µM unless noted): -16.2%

CCN1C(=O)[C@@H]2[C@@H](c3ccc(-c4cccc(Cl)c4)cc3)N3CCC[C@@]3(C(=O)OC)[C@@H]2C1=O
inhibition (at 16.7 µM unless noted): -3.1% [at 12.3 µM]
